In all, about 59,000 compounds went through this assay and about 540 (0.92%) were called active. About 33% were inconclusive and are not listed. Rule as the data show it: active = max fluorescein-equivalent concentration above about 10 nM; inconclusive = between about 1.1 nM and that limit; inactive = weaker than that. The full list was thinned out, with actives kept by preference. Where a structure was tested more than once in an assay, its records may differ in their call.
Experiment: qHTS Assay for Spectroscopic Profiling in Fluorescein Spectral Region
Conditions: Compound autofluorescence, 480/540 nm; max fluorescein-equivalent concentration: hits give high values; outcome: fluorescein-equivalent
Procedure, shortened: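 Compounds (23 nL) in 100 mM Tris pH 8.0, 15 min at room temperature, then fluorescence read at 480 nm excitation/540 nm emission. Signal converted to fluorescein-equivalent concentration from an on-plate fluorescein standard curve.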

Structure (SMILES)	max fluorescein-equivalent concentration	outcome
COCCn1c(=O)c(-c2cccc(F)c2)nc2cncnc21	inactive	
CCOCCOC(=O)C1=C(C)N(C)C(=O)NC1c1ccccc1F (stereo unspecified)	inactive	
COCCn1c(=O)c(C)nc2cnc(N(C)C)nc21	inactive	
N=c1c2c3c(sc2ncn1N)CCCCC3	inactive	
CCn1c(COc2cccc(OC)c2)nnc1SCC(=O)N1CCOCC1	inactive	
CCOc1ccc(N=NS(=O)(=O)O)cc1	inactive	
O=C(CNS(=O)(=O)c1cccc(C(F)(F)F)c1)Nc1ccccc1F	inactive	
CCOC(=O)c1cc2n(c1C)-c1ccccc1C2=O	inactive	
CN1CCN(CC(=O)C23CC4CC(CC(C4)C2)C3)CC1	inactive	
O=C(c1cnccn1)N1CCC2(CCN(Cc3cc(C(F)(F)F)cc(C(F)(F)F)c3)CC2)CC1	inactive	
O=c1cc(-c2ccc(O)c(O)c2)oc2cccc(O)c12	inactive	
CCCCCC(=O)Nc1ccc2oc(-c3ccncc3)nc2c1	inactive	
O=c1c(-c2cccs2)nc2cnc(Oc3ccccc3)nc2n1-c1ccccc1	inactive	
CN1CCN(Cc2nc3c(c(=O)n(C)c(=O)n3C)n2Cc2cccc3ccccc23)CC1	inactive	
CC(C)N(C(=O)COC(=O)c1ccccc1C(=O)N1CCN(c2ccc(F)cc2)CC1)C(C)C	inactive	
CC(C)CNC(=O)C1CCCN(S(=O)(=O)c2ccc(-n3cnnn3)cc2)C1 (stereo unspecified)	inactive	
CCOC(=O)c1csc(NC(=O)c2ccc(S(=O)(=O)N3CCCC3)cc2)n1	inactive	
Cc1ccc(SCCN2C(=O)NC(C)(C)C2=O)cc1	inactive	
COc1ccc(C(=O)N2CCC[C@@]3(CCN(C(=O)NC(C)C)C3)C2)cc1	inactive	
CCCn1c(=O)c2[nH]c(C3CCCC3)nc2n(CCC)c1=O	11 nM (active)	inactive
Cc1cccn2c(=O)c3cc(C(=O)N4COCC4(C)C)n(C)c3nc12	inactive	
O=C(c1ccc([N+](=O)[O-])cc1)[C@@H](Br)[C@@H](Br)c1ccnc2ccccc12	inactive	
CCCCC(=O)Nc1ccc(C(=O)NCCCn2ccnc2)cc1	inactive	
COc1ccc(-c2c3c(=O)n(C)c(=O)n(C)c3cn2NC(C)=O)cc1	inactive	
C[C@]1(O)CC[C@H]2[C@H]3CC=C4N5CCN=C5CC[C@@]4(C)[C@H]3CC[C@@]21C	inactive	

Structure (SMILES)	max fluorescein-equivalent concentration	outcome
O=C(O)C1CC=C(Cl)CC1C(=O)NCc1ccccc1 (stereo unspecified)	inactive	
CCN(CC)S(=O)(=O)c1ccc2nc(CSc3nnnn3-c3ccc(O)cc3)[nH]c2c1	inactive	
Cc1cc2c(cc1C)NC1=C(N2)O[C@H](c2c[nH]c3ccc(COc4ccccc4)cc23)C1=O	inactive	
COc1ccccc1CNc1nc(-c2c(C)noc2C)nc2ccccc12	inactive	
COc1ccc(C(c2nnnn2Cc2cccs2)N2CCN(c3ccccc3)CC2)cc1OC (stereo unspecified)	inactive	
COc1cccc(C(=O)c2cc3ccc(O)cc3oc2=O)c1	inactive	
O=C(O)[C@H](CCc1ccccn1)c1ccccc1	inactive	
CCn1c(Cc2ccccc2)nnc1SCC(=O)Nc1ccccc1	inactive	
CCN1CCN(C(=O)CN(C)S(=O)(=O)c2ccc(OC)cc2)CC1	inactive	
COc1ccc(C2C3=C(CC(C)(C)CC3=O)Oc3ncn4nc(-c5cccnc5)nc4c32)cc1OC (stereo unspecified)	inactive	
Cc1ccc(S(=O)(=O)C(C#N)c2nc3ccccc3nc2N2CCCC2)cc1C (stereo unspecified)	14 nM (active)	
O=C(COc1cccc(-n2cnnn2)c1)NCCC1=CCCCC1	inactive	
Cc1ccc(CC2CC(=O)N(c3ccc4c(c3)OCCO4)C2=O)cc1 (stereo unspecified)	inactive	
O=c1[nH]c(=O)n([C@H]2C[C@H](O)[C@H](CO)O2)cc1Br	inactive	
Cc1csc(NC(=O)CN2CCCCCC2)n1	inactive	
CCOC(=O)c1cc2occc2n1CC(=O)NC1CCC(C)CC1 (stereo unspecified)	inactive	
COc1ccc2oc(=O)c(C(=O)O)cc2c1	19 nM (active)	
COC(=O)N1CCC[C@@]2(CCN(C(=O)NC(C)C)C2)C1	inactive	
COC(=O)C1=C(C)OC(N)=C(C#N)C1c1cc(OC)ccc1OC (stereo unspecified)	inactive	
COC(=O)c1ccc(NC(=O)CSc2nnc(-c3ccncc3)n2C)cc1	inactive	
CCCn1c(SCC(=O)c2ccc3c(c2)OCCO3)nnc1C(C)C	inactive	
CCOCCCNS(=O)(=O)Cc1ccccc1	inactive	
Cc1cc(C)cc(NC(=O)C2CCN(c3nc(C)cc(C)n3)CC2)c1	inactive	
c1ccc(CSCCc2ccncc2)cc1	inactive	
COc1ccc2nc(N3CCCC(O)C3)c(C#N)cc2c1 (stereo unspecified)	16 nM (active)	

Reference: PubChem BioAssay AID593 (National Center for Advancing Translational Sciences (NCATS), 2007)
